HBB splice mod = modulators of hemoglobin beta chain splicing. HBB splicing reporter cell assay, activation; EGFP reporter with mutant IVS2-654 intron; response scale: normalised to 500 nM splice-correcting PNA. Potency, µM (series often up to 46.1 µM), inactives show at the highest dose activation, actives largely listed as activators. 0.06% of 65,000 active; also: potency is read from the fitted curve at half-maximal effect; 0% is about no effect
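Compounds were applied for 2 days to HeLa EGFP-654 cells, 500/well in Optimem with 2% FCS. The reporter's EGFP is disrupted by mis-splicing of beta-globin intron IVS2-654. Readout: summed well GFP fluorescence from 488 nm laser scanning; reference was 500 nM antisense […] 654 PNA.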
USP2a inhib = inhibitors of human ubiquitin-specific protease USP2a. USP2a enzymatic assay, qHTS inhibition. Potency, µM (titrated, usually from 38.3 µM), without a hit: top-dose activity change, negative = inhibition, most hits filed as inhibitors. 0.1% of 60,000 active. AID 927; also: potency is read from the fitted curve at half-maximal effect; nearly all actives have a fitted effect of over 60% in size
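20 nM USP2 core + cpd, 30 min RT; add 20 nM Ub-PLA2/20 uM NBD C6-HPC; read Ex460/Em535 at 0 h and 2.5 h. Normalized to NEM; qHTS curve fit/classification.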
Ub-GFP proteasome = inhibits proteasome, raising ubiquitin-GFP reporter fluorescence; Ubiquitin-GFP reporter cells, proteasome inhibition, GFP fluorescence; response scale: untreated = 0%, 10 µM MG-132 = 100%; Potency, µM (top dose mostly 45.9 µM), for inactives: at the highest dose activation (GFP accumulation), most hits filed as activators; 67,000 tested, under 10 active; AID 526; active = well fitted activation curve with a large enough effect, not every such curve was filed as active; inconclusive = small, poorly fitted or top-dose-only effect, or another doubt; inactive = no such curve, though single readings can be large or run the other way; also: potency is read from the fitted curve at half-maximal effect
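U2OS cells expressing ubiquitin(G76V)-GFP, seeded overnight in 0.5% FBS medium, then treated 4 hr at 37 C across 46 uM to 2.9 nM. GFP-positive cells counted by laser cytometry (488 ex/515 em); %activity scaled between basal and 10 uM MG-132.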
Casp7 inh = blocks human caspase-7 allosterically or competitively; 0.02% of 75,000 active; recombinant caspase-7, Ac-DEVD-AFC fluorescence rate; AID 889; Potency, µM (titrated, usually from 57.5 µM), inactives show at the highest dose activity change, negative = inhibition, hits mostly inhibitors; active = well fitted inhibition curve with a large enough effect in the main read-out, with a control signal flat, not every such curve was filed as active; inconclusive = small, poorly fitted or top-dose-only effect, or a change in a side signal; also: potency is read from the fitted curve at half-maximal effect; % of control where 0% means no effect
Epigenetic mod = epigenetic modulators derepressing GFP locus in mouse cells | mouse C127i GFP locus derepression, cytometry, 30 h | Potency, µM (highest dose often 46.1 µM), without a hit: at the highest dose GFP derepression (activation) | 0.09% of 68,000 active | AID 597; also: % of control where 0% means no effect
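Locus derepression in mouse mammary C127i cells whose integrated CMV-GFP reporter is normally silent; GFP expression after 30 h compound treatment was quantified by counting fluorescent cells.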
Casp1 inh = allosteric or competitive inhibitors of human caspase-1 | Caspase-1 enzyme, Ac-WEHD-AFC fluorogenic rate | Potency, µM (titrated, usually from 57.5 µM), for inactives: at the highest dose activity change, negative = inhibition, hits mostly inhibitors | 0.03% of 75,000 active | P29466;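 also: potency is read from the fitted curve at half-maximal effect; plate controls were vehicle for no effect and no substrate for full effect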
Active calls of the source: *; [ ] = another dose, or the depositor's remark. Rows were chosen to be rich in hits. Some 0.24% of all compounds tested hit in one or more screens of this group. Unless noted, calls follow the shape of the dose curve; as a rule, active = well fitted curve in the direction sought with a large enough effect; inconclusive = small, poorly fitted or top-dose-only effect, or another doubt; inactive = no such curve, though single readings can be large; an effect the other way counts as inactive or inconclusive.

Screening COCCNC(=O)c1ccc(-n2c(=O)c(=O)[nH]c3ccccc32)cc1 returned Casp7 inh -1% and Casp1 inh -1%.
Screening COc1ccc(CNC(=O)C(C#N)c2nc3ccccc3nc2N2CCN(C)CC2)cc1 (configuration not stated) returned HBB splice mod -1%, USP2a inhib 40%, Ub-GFP proteasome 6%, Casp7 inh -8%, Epigenetic mod 3% and Casp1 inh -7%.
`O=C(OC1Cc2c(O)cc(O)cc2OC1c1cc(O)c(O)c(O)c1-c1c(C2Oc3cc(O)cc(O)c3CC2O)cc(O)c(O)c1O)c1cc(O)c(O)c(O)c1` (configuration not stated) gave USP2a inhib 10µM*, Casp7 inh -27% and Casp1 inh 0%.
`COc1cc(N[C@@H](C)CCCN)c2ncccc2c1` gave HBB splice mod -2%[20.6 µM], USP2a inhib 2%[17.1 µM], Ub-GFP proteasome -4%[20.5 µM], Casp7 inh -22%[25.7 µM], Epigenetic mod 0%[20.6 µM] and Casp1 inh 2.5µM*.
Screening Cc1ccc(NC(=O)CSCC(N)=O)cc1C returned HBB splice mod 9%, USP2a inhib 39%, Ub-GFP proteasome -3%, Casp7 inh inconclusive, Epigenetic mod 16µM* and Casp1 inh inconclusive.
C[C@H]1[C@H](C)CC[C@@]2(C(=O)O)CC[C@]3(C)C(=CC[C@@H]4[C@@]5(C)CC[C@H](O)C(C)(C)[C@@H]5CC[C@@]43C)[C@@H]12 was read as Ub-GFP proteasome -2% and Epigenetic mod -2%[9.22 µM].
COc1ccc2c(c1)Cc1sc(NC(=O)c3cccs3)nc1-2 was read as HBB splice mod -1%, USP2a inhib 34%, Ub-GFP proteasome -2%, Casp7 inh inconclusive, Epigenetic mod 2% and Casp1 inh 32µM*.
COc1ccc(-c2c(=O)n(OCc3ccccn3)c3ccccc3[n+]2[O-])cc1OC was read as HBB splice mod -1%, USP2a inhib 4%, Ub-GFP proteasome -2%, Casp7 inh -6%, Epigenetic mod -3% and Casp1 inh -5%.
Screening O=C1[C@@H]2C=CC=CC2=NC(=S)N1CCN1CCC(=C(c2ccc(F)cc2)c2ccc(F)cc2)CC1 returned HBB splice mod 0%, USP2a inhib 24%, Ub-GFP proteasome 0%, Casp7 inh -1%, Epigenetic mod -1% and Casp1 inh 2%.
CCCCCCC/C=C\CCCCCCCCC(=O)O was read as HBB splice mod 0%, USP2a inhib 13µM*, Ub-GFP proteasome -2%, Casp7 inh 0%, Epigenetic mod 1% and Casp1 inh 0%.
Clc1ccc([C@@H](c2ccccc2Cl)C(Cl)Cl)cc1 was read as HBB splice mod -1%, Ub-GFP proteasome -1% and Epigenetic mod 0%.
Screening O=C(OCC1OC(OC(=O)c2cc(O)c(O)c(OC(=O)c3cc(O)c(O)c(O)c3)c2)[C@@H](OC(=O)c2cc(O)c(O)c(OC(=O)c3cc(O)c(O)c(O)c3)c2)C(OC(=O)c2cc(O)c(O)c(OC(=O)c3cc(O)c(O)c(O)c3)c2)C1OC(=O)c1cc(O)c(O)c(OC(=O)c2cc(O)c(O)c(O)c2)c1)c1cc(O)c(O)c(OC(=O)c2cc(O)c(O)c(O)c2)c1 (some centres not stated) returned USP2a inhib 1µM*, Casp7 inh inconclusive and Casp1 inh inconclusive.
`O=C(CSc1cccc2cccnc12)N1CCCC1` gave HBB splice mod -2%, USP2a inhib 8%, Ub-GFP proteasome 1%, Casp7 inh 0%, Epigenetic mod 0.63µM* and Casp1 inh -3%.
`Nc1nc2n[nH]nc2c(=O)[nH]1` gave HBB splice mod 0.79µM*, USP2a inhib -15%[17.1 µM], Ub-GFP proteasome 20%[20.5 µM], Casp7 inh -5%[25.7 µM], Epigenetic mod 7%[20.6 µM] and Casp1 inh -16%[25.7 µM].
`Cc1c(C)c2c(c(C)c1O)CC[C@@](C)(C(=O)O)O2` gave HBB splice mod 0%[20.6 µM], USP2a inhib -10%[17.1 µM], Ub-GFP proteasome 13%[20.5 µM], Casp7 inh 1%[25.7 µM], Epigenetic mod 2%[20.6 µM] and Casp1 inh 1%[25.7 µM].
For Oc1c(C(Nc2ccccn2)c2ccccn2)ccc2cccnc12 (configuration not stated) the results were HBB splice mod -1%, USP2a inhib 45%, Ub-GFP proteasome 0%, Casp7 inh 1%, Epigenetic mod 5µM* and Casp1 inh -2%.
For COc1ccc(-c2nc3cnc(Nc4cccc(OC)c4)nc3n(CCC#N)c2=O)cc1 the results were HBB splice mod inconclusive, USP2a inhib 113%, Ub-GFP proteasome inconclusive, Casp7 inh inconclusive and Epigenetic mod 5%[9.22 µM].
For C[C@H](N)C1CCC(C(=O)Nc2ccncc2)CC1 (some centres not stated) the results were HBB splice mod -1%, USP2a inhib 6%, Ub-GFP proteasome -5%, Casp7 inh 0%, Epigenetic mod 0% and Casp1 inh -1%.
Screening CCNC(=O)[C@@H]1O[C@@H](n2cnc3c(NCc4ccccc4)ncnc32)[C@@H](O)[C@H]1O returned HBB splice mod 1%, Ub-GFP proteasome 4% and Epigenetic mod -1%.
For CC[C@]1(O)C[C@H]2CN(CCc3c([nH]c4ccccc34)[C@](C(=O)OC)(c3cc4c(cc3OC)N(C)[C@@H]3[C@](O)(C(=O)OC)[C@H](OC(C)=O)[C@]5(CC)C=CCN6CC[C@]43[C@@H]65)C2)C1 the results were HBB splice mod -1%, USP2a inhib 23%, Ub-GFP proteasome -2%, Casp7 inh -1%, Epigenetic mod -2% and Casp1 inh 7%.

Screening results from PubChem.
